High-throughput results: PubChem BioAssay, several laboratories
BoNT-A LC inh2 – inhibitors of Botulinum neurotoxin A light chain protease | inhibition, % at 10 µM | multiplex microsphere protease substrate cleavage, flow cytometry | actives 0.17% (n = 360,000); in the data active = inhibition above about 30%; inconclusive = no clear call, values can overlap the other calls; also: plate controls were buffer without enzyme for full effect and enzyme alone for no effect
Mtb FBA inh – inhibits M. tuberculosis FBA enzyme; inhibition, % at 1 µM; P9WQA3; AID 588726; actives 2.3% (n = 360,000); purified M. tuberculosis FBA, fluorescence read-out;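 also: 0% = vehicle and 100% = reference inhibitor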
Autofluor counter – counter-screen for toxin protease inhibitors: compound fluorescence; compound autofluorescence counterscreen, microsphere flow cytometry; hits give high values; fluorescence intensity (test concentration not listed); actives 3.1% (n = 360,000); AID 624483; in the data active = fluorescence intensity above about 16000; inconclusive = no clear call, values can overlap the other calls
BoNT F protease – blocks Botulinum neurotoxin F light chain protease; actives 0.22% (n = 360,000); inhibition, % at 10 µM; Multiplex microsphere protease cleavage assay, flow cytometry; in the data active = inhibition above about 35%, passing the limit was not always enough; inconclusive = no clear call, values can overlap the other calls; also: plate controls were buffer without enzyme for full effect and enzyme alone for no effect
Anthrax LF inh2 – blocks Bacillus anthracis lethal factor protease | inhibition, % at 10 µM | actives 0.12% (n = 360,000) | multiplex microsphere protease cleavage assay, LF | P15917 | AID 588501; in the data active = inhibition above about 30%; inconclusive = no clear call, values can overlap the other calls; also: plate controls were buffer without enzyme for full effect and enzyme alone for no effect
GDH-TPI counter-1 – inhibits GDH-TPI coupling enzymes, artifact for Mtb FBA screen. GDH-TPI coupled enzyme counterscreen, NADH absorbance. inhibition, % at 4.8 µM. actives 1.2% (n = 360,000). AID 588335; in the data active = inhibition above about 30%;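 also: 0% = DMSO wells and 100% = wells lacking the enzyme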
Mtb FBA inh conf – confirmation of M. tuberculosis fructose-bisphosphate aldolase inhibitors; inhibition, % at 1 µM; actives 78% (n = 5,600); shares compounds with Mtb FBA inh; purified M. tuberculosis FBA, fluorescence read-out;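 also: 0% = vehicle wells and 100% = reference inhibitor wells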
GDH-TPI counter-2 – counter-screen for M. tuberculosis FBA inhibitors: GDH-TPI coupled enzyme inhibition; AID 652141; shares compounds with Mtb FBA inh; GDH-TPI coupled enzyme counterscreen, fluorescence; actives 81% (n = 5,600); inhibition, % at 1 µM; in the data active = inhibition above about 10%
Starred values were filed as active, the others as inactive. Rows were chosen to be rich in hits. Some 6.7% of all compounds tested hit in one or more screens of this group. Rule as the data show it, unless noted: active = inhibition above about 27%; inactive = the rest.

How did O=C(c1ccccc1)N(Cc1ccccc1)c1ccccn1 do in these assays?
BoNT-A LC inh2: -1; Mtb FBA inh: -1; Autofluor counter: 10766; BoNT F protease: -6; Anthrax LF inh2: -1; GDH-TPI counter-1: -2

How did CC1=C(C(=O)OC(C)C)C(c2cccnc2)C2=C(CCCC2=O)N1 (stereo unspecified) do in these assays?
BoNT-A LC inh2: 0; Mtb FBA inh: 36*; Autofluor counter: 5671; BoNT F protease: 3; Anthrax LF inh2: -8; GDH-TPI counter-1: 15; Mtb FBA inh conf: 3; GDH-TPI counter-2: -2

How did CCC(C)NC(=O)COC(=O)c1cccnc1Nc1ccccc1F (stereo unspecified) do in these assays?
BoNT-A LC inh2: 0; Mtb FBA inh: -3; Autofluor counter: 2590; BoNT F protease: -1; Anthrax LF inh2: 1; GDH-TPI counter-1: 10

What do the screens show for `Cc1ccc2cc(C(c3nnnn3C3CCCC3)N3CCOCC3)c(=O)[nH]c2c1C` (stereo unspecified)?
BoNT-A LC inh2: 1; Mtb FBA inh: 2; Autofluor counter: 9655; BoNT F protease: 3; Anthrax LF inh2: 14; GDH-TPI counter-1: -1

What do the screens show for `CC(=O)N1N=C(c2ccncc2)OC12CCCCC2`?
BoNT-A LC inh2: 1; Mtb FBA inh: 89*; Autofluor counter: 3400; BoNT F protease: -7; Anthrax LF inh2: -3; GDH-TPI counter-1: 0; Mtb FBA inh conf: 49*; GDH-TPI counter-2: 40*

What do the screens show for `COCc1ccc([C@@H]2C[C@H]3CN(Cc4cccc(Cl)c4)C(=O)[C@]34CCCN24)o1`?
BoNT-A LC inh2: 1; Mtb FBA inh: 2; Autofluor counter: 4046; BoNT F protease: -1; Anthrax LF inh2: -3; GDH-TPI counter-1: 3

What do the screens show for `COc1ccc(C(=C(CC(=O)O)C(=O)OC(C)(C)C)c2cc(OC)c(OC)c(OC)c2)cc1OC`?
BoNT-A LC inh2: 0; Mtb FBA inh: -3; Autofluor counter: 3602; BoNT F protease: 4; Anthrax LF inh2: -3; GDH-TPI counter-1: 11

How did Cc1ccc(NCC(=O)N/N=C\C(Br)=C\c2ccccc2)cc1 do in these assays?
BoNT-A LC inh2: -2; Mtb FBA inh: 2; Autofluor counter: 10220; BoNT F protease: -7; Anthrax LF inh2: -1; GDH-TPI counter-1: 11

Results for O=C(NCCCN1CCCC1)c1ccc2c(c1)N(Cc1ccccc1)CCS2 ?
BoNT-A LC inh2: 0; Mtb FBA inh: 96*; Autofluor counter: 4638; BoNT F protease: 0; Anthrax LF inh2: -6; GDH-TPI counter-1: 2; Mtb FBA inh conf: 153*; GDH-TPI counter-2: 147*

How did O=C(NCCN1C(=O)S/C(=C\c2ccc(Cl)cc2)C1=O)C1=COCCO1 do in these assays?
BoNT-A LC inh2: -1; Mtb FBA inh: 0; Autofluor counter: 3555; BoNT F protease: 0; Anthrax LF inh2: -5; GDH-TPI counter-1: -1

What do the screens show for `S=c1[nH]c(-c2ccccc2)cn1/N=C/c1ccncc1`?
BoNT-A LC inh2: 0; Mtb FBA inh: 35*; Autofluor counter: 4588; BoNT F protease: -3; Anthrax LF inh2: 6; GDH-TPI counter-1: 4; Mtb FBA inh conf: 49*; GDH-TPI counter-2: 42*

How did Cc1ccccc1NC(=O)CSc1[nH]c(=O)cc(C)c1C#N do in these assays?
BoNT-A LC inh2: -1; Mtb FBA inh: 1; Autofluor counter: 5731; BoNT F protease: -4; Anthrax LF inh2: -8; GDH-TPI counter-1: 9

What do the screens show for `COC(=O)c1c(-c2ccc(OC)cc2)sc2cc3c(cc12)OCO3`?
BoNT-A LC inh2: -1; Mtb FBA inh: 32*; Autofluor counter: 4227; BoNT F protease: -3; Anthrax LF inh2: -7; GDH-TPI counter-1: 8; Mtb FBA inh conf: 72*; GDH-TPI counter-2: 77*

Results for O=C1C=C(c2ccccc2)OC(c2ccccc2)O1 (stereo unspecified) ?
BoNT-A LC inh2: 0; Mtb FBA inh: -4; Autofluor counter: 4020; BoNT F protease: -2; Anthrax LF inh2: -2; GDH-TPI counter-1: -6

What do the screens show for `CCC(=O)Nc1cccc(C2=NN(c3ccccc3)C(c3ccc(OC)cc3)C2)c1` (stereo unspecified)?
BoNT-A LC inh2: -1; Mtb FBA inh: 77*; Autofluor counter: 3340; BoNT F protease: -8; Anthrax LF inh2: -9; GDH-TPI counter-1: 14; Mtb FBA inh conf: 104*; GDH-TPI counter-2: 69*
